Test results published in PMC12864922, “TDP-43 directly inhibits mRNA accumulation in neurites through modulation of mRNA stability”.
Over roughly 9,900 sequences, “r (bound/input frequency ratio)” has its median near 0.7; the highest 2% begin near 6.5. For the sample, the highest values were picked, then their nearest neighbours and some sequences at random.

B1: ENSMUSG00000032194.294|Kank2 (ssRNA)
RNA: GGGAGUUCUACAGUCCGACGAUCGCUUCGAUAUCCGCAUGCUAAUGGAUGAGAAACUGGGUUGGCUGGUGGGUAGAUGUCAUGAUGGAGUCUUUGCACGUGUAUGAAACAGAAAACCAAACUUCAGGACAGACAGCUGCUGGUGUCUCUGGAUGCUCACAGCCUAGGGCACAUUUGAAAGGUCGUGCUCUGAGCUGAGCCCUGAGUUCCAGCCUUGUAGCCAGCAAGGGAGUUUAUUUAAGGUUCUGGAAGCAUCAGCUAUGACCCAAAGCACACGCUCCUCAGAAAAGCCCCUGUUUCUGUCCUCUUGCGGUCGCACUAGUGUGGAAUUCUCGGGUGUCAAGG
B2: ENSMUSG00000042529.84|Kcnj12 (ssRNA)
RNA: GGGAGUUCUACAGUCCGACGAUCGCUUCGAUAUCCGCAUGCUACCCCACAAAACACAAGAAAACAUUAACAGGUGGUUCAAUUUUUAAAAUUCCUGGUGUGGGGACAGUUGGAAUUCUACUCAGCGCUGCCAGGCAAGCAGCUGGACGGAGAACCCUGAGGGUUCUCAGAGGUCUGUUUUCUCCCUCACGUGGGCCAGGGCCUUAAGCGAGUUGUCAUGCUUAAGGAUGAAUCAGGCUGCUUGUGACCAUGUUAACGAUUCUAAUAAAGUGUCUGGAUGUCUCUUGGGGGUGGGGCCCACUAGCUCUUGCGGUCGCACUAGUGUGGAAUUCUCGGGUGUCAAGG
B3: ENSMUSG00000061578.34|Ksr2|40:50;139:145;150:154 (ssRNA)
RNA: GGGAGUUCUACAGUCCGACGAUCGCUUCGAUAUCCGCAUGCUACCACUCAACUAGGACCAAACUGGGCCAGAGAGGGUCCCAACACACCACACAAGGAGCCACAGACUGAGCACACCACCUCGGACUGUGGAGACCAAGACACAUGCCCAGUGGGCAGACUCAGACUCACACGCUGGACCACACACACCGCAACACACUACACAUGGACAGGGCCAACUGCUAUCCUUCUGCCUGGACGAGCCAGCUGUGGAGUGUCCCAGCUGUGCUAUCCUGGAACACAGAACCAGGAUGGAACCAGAAACCUCUUGCGGUCGCACUAGUGUGGAAUUCUCGGGUGUCAAGG
B4: ENSMUSG00000061578.47|Ksr2|61:67;72:76 (ssRNA)
RNA: GGGAGUUCUACAGUCCGACGAUCGCUUCGAUAUCCGCAUGCUACGGACUGUGGAGACCAAGACACAUGCCCAGUGGGCAGACUCAGACUCACACGCUGGACCACACACACCGCAACACACUACACAUGGACAGGGCCAACUGCUAUCCUUCUGCCUGGACGAGCCAGCUGUGGAGUGUCCCAGCUGUGCUAUCCUGGAACACAGAACCAGGAUGGAACCAGAAACAAUACACCUGCUCCGUUGUCAAGGCUUCUAGGCCAAGGUCAGGGUAGGGAGGUGGGGUGGGUUAAACUUGCAAACAUCCUCUUGCGGUCGCACUAGUGUGGAAUUCUCGGGUGUCAAGG

target: TDP-43 (Homo sapiens, UniProt Q13148 1-414); test: RNA Bind-n-Seq with designed 260-mer pool; 25 mM Tris-HCl, 150 mM KCl, 3 mM MgCl2, BSA (printed 500 mg/mL), 20 units/mL SUPERase IN; pH not stated; 500 nM RNA pool, 1 h, 4 C; TDP-43 5, 50, 500 nM; high values mean tight binding; details: protein: recombinant; tags: SBP (GST cleaved off with PreScission; pGEX-GST-SBP)
Sequence (Q13148 whole entry): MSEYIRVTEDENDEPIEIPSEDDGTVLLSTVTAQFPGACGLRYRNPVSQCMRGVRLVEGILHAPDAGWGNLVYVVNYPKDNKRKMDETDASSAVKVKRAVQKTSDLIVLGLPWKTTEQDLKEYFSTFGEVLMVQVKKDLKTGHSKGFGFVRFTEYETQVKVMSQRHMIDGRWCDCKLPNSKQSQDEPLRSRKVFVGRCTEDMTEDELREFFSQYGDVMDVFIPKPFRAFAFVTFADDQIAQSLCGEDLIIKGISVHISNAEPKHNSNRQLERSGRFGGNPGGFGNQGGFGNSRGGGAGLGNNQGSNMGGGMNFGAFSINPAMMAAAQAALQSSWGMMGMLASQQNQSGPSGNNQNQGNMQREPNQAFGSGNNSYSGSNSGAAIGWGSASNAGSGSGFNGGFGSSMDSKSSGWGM
In short: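 An in vitro-transcribed pool of 260-nt 3′ UTR oligos (500 nM) was incubated for 1 h at 4 °C with recombinant SBP-tagged TDP-43 at 5, 50 or 500 nM held on streptavidin beads. The buffer contained 25 mM Tris-HCl, 150 mM KCl, 3 mM MgCl2, BSA and SUPERase IN. Biotin-eluted bound RNA was sequenced, and binding, R, is each oligo's normalized read abundance in the bound sample over that in input.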

Row | Binder | binding signal
1 | B1 | 0.914 R (bound/input frequency ratio)
2 | B2 | 1.71 R (bound/input frequency ratio)
3 | B3 | 1.07 R (bound/input frequency ratio)
4 | B4 | 0.292 R (bound/input frequency ratio)
